This is an account of results in PubChem BioAssay.

The source made the active and inactive calls.

For assay [1], the system named is Plasmodium falciparum Sir2 (PF13_0152, Sir2A). The experiment in a line: pfSir2 binders on small-molecule microarrays, primary screen, biochemical, small-molecule microarray, 635 nm fluorescence (AID 1098).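 Also: score merges spot fluorescence intensity with its signal-to-noise ratio.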 As to conditions: small-molecule microarray binding, fluorescence 635 nm; higher = more signal.
A short description of assay [2]: small-molecule microarray binders of probe aDKK1, primary screen, biochemical, biotinylated probe, 635/667 nm fluorescence (AID 1099).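 Also: score merges 667nm spot fluorescence with signal to noise across triplicate slides.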 As to conditions: higher = more signal.
Assay [3] is described as follows: small-molecule microarray binders of probe aCHRDL2, primary screen, biochemical, biotinylated probe, 635/667 nm fluorescence (AID 1100). Particulars: higher = more signal.
Assay [4] in a line: splicing luciferase reporter signal modulators, primary screen, spliceosome inhibition project, cell-based, HEK293, splice +/- reporter (AID 1101).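 Also: HEK293 cells carrying a splicing-competent luciferase reporter gene; test concentration not given here.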 Particulars: luminescence, 24 h, higher = more signal, called active from +8 up or from −8 down. For orientation: Reporter assays use an easily measured gene product as a stand-in for the process of interest.
Assay [5] deals with Fibroblast growth factor 10 (Homo sapiens) (UniProt O15520). In words: FGF10 binders on small-molecule microarrays, primary screen, biochemical, small-molecule microarray, 635 nm fluorescence (AID 1102). Particulars: FGF10 binding, fluorescence 635 nm, higher = more signal.
Fibroblast growth factor 10 (Homo sapiens), sequence (O15520 whole entry, looked up): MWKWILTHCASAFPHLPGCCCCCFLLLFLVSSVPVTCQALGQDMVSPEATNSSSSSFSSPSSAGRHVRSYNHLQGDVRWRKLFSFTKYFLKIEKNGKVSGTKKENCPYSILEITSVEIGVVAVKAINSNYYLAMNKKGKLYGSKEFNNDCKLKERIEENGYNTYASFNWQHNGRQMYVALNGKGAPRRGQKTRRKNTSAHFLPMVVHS
For assay [6], the system named is glycogen synthase kinase-3 (GSK3A per assay name; protocol says GSK3B). In words: GSK3 binders on small-molecule microarrays, primary screen, biochemical, small-molecule microarray, 635 nm fluorescence, GSK3A (AID 1103). Also: the record names both GSK3A and GSK3B. As to conditions: small-molecule microarray binding, fluorescence 635 nm; higher = more signal.
Assay [7] deals with Epidermal growth factor receptor (Homo sapiens) (UniProt P00533). In words: EGFR binders on small-molecule microarrays, primary screen, biochemical, small-molecule microarray, 635 nm fluorescence (AID 1104).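 Also: score merges 667 nm emission intensity with spot signal to noise over triplicate slides.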 As to conditions: EGFR binding, higher = more signal.
Epidermal growth factor receptor (Homo sapiens), sequence (P00533 whole entry, looked up): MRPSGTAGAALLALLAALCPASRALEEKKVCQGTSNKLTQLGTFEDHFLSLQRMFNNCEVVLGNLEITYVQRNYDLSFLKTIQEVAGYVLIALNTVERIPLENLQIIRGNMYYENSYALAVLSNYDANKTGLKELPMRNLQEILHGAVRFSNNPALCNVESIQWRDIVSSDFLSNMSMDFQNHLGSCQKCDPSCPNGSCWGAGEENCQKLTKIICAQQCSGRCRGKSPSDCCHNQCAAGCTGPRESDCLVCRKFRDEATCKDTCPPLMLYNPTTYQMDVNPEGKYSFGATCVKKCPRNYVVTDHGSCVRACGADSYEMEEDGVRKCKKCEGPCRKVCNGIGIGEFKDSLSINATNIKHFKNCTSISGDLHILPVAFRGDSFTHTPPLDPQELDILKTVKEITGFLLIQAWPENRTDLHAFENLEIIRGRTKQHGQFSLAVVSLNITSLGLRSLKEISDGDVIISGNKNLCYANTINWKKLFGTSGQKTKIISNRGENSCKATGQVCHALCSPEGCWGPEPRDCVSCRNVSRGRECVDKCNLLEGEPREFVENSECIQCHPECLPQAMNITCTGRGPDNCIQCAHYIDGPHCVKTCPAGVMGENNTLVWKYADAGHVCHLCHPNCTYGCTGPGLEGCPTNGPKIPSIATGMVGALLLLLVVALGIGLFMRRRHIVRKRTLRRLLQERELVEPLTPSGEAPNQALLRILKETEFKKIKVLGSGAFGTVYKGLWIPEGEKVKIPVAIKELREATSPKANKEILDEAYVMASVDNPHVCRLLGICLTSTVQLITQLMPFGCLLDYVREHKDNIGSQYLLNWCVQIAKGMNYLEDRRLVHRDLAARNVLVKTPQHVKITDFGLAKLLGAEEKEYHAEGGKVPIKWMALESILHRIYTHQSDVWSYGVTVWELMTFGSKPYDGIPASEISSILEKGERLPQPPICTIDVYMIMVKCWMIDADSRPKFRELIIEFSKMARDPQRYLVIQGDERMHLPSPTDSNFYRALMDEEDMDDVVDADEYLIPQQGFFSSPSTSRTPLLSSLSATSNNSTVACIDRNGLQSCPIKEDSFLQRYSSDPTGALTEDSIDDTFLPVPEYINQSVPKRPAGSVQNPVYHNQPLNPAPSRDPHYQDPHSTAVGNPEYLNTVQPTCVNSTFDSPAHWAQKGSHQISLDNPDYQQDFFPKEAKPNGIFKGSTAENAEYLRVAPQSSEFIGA
For assay [8], the target named is Follistatin-related protein 3 (Homo sapiens) (UniProt O95633). In words: FSTL3 binders on small-molecule microarrays, primary screen, biochemical, small-molecule microarray, 635 nm fluorescence (AID 1105).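 Also: score merges emission near 667 nm and signal to noise per printed spot across three slides.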 As to conditions: FSTL3 binding, higher = more signal.
Follistatin-related protein 3 (Homo sapiens), sequence (O95633 whole entry, looked up): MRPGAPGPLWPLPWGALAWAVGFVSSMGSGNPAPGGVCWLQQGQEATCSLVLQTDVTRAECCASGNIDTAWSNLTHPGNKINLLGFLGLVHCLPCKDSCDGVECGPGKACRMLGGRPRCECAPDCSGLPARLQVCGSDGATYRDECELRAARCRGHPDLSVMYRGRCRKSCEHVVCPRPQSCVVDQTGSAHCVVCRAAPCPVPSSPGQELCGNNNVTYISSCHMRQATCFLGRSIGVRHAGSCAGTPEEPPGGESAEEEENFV
The target of assay [9] is Dickkopf-related protein 1 (Homo sapiens) (UniProt O94907). In words: DKK1 binders on small-molecule microarrays, primary screen, biochemical, small-molecule microarray, 635 nm fluorescence scan (AID 1106).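 Also: score merges emission near 667 nm with signal to noise over three replicate slides.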 Particulars: DKK1 binding, higher = more signal.
Dickkopf-related protein 1 (Homo sapiens), sequence (O94907 whole entry, looked up): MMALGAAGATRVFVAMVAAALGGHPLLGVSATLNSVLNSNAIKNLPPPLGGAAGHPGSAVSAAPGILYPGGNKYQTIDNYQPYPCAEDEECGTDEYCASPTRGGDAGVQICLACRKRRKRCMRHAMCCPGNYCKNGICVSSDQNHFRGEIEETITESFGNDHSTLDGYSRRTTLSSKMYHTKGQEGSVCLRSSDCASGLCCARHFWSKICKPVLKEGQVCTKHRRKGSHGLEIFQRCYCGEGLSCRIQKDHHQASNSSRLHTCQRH
In assay [10] the test system is Inhibin beta A chain (activin A). In words: INHBA (activin A) binders on microarrays, primary screen, biochemical, small-molecule microarray, 635 nm fluorescence scan (AID 1107).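 Also: mouse activin A protein probed at 4.33 µg/mL on printed slides; score merges bound-protein fluorescence near 667 nm with spot signal-to-noise.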 Particulars: small-molecule microarray binding, higher = more signal.
In assay [11] the test system is Human papillomavirus type 1a protein E7 (residues 44-93). In words: HPV1a E7 fragment binders on microarrays, primary screen, biochemical, small-molecule microarray, residues 44-93, 635 nm fluorescence (AID 1108).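 Also: E7 fragment applied at 1 µg/mL in TBST for 1 h at 4 C; score combines spot fluorescence with its signal to noise ratio.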 As to conditions: small-molecule microarray binding, fluorescence 635 nm; higher = more signal.
The nature of assay [12]: modulators of HCV replicon luciferase signal, primary screen, HCV replication inhibitor project, Huh7 cells, luciferase reporter (AID 1109).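 Also: huh7 hepatoma cells harbouring a luciferase neomycin HCV replicon reporter; luciferase luminescence as measure of HCV replicon replication; test concentration not given here.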 As to conditions: 48 h, higher = more signal. (In general: In antiviral work, replicon cells carry a viral genome segment that copies itself.)
Assay [13] concerns the target Left-right determination factor 2 (Homo sapiens) (UniProt O00292). The experiment in a line: LEFTY2 binders on small-molecule microarrays, primary screen, biochemical, small-molecule microarray, 635 nm fluorescence scan (AID 1110). As to conditions: LEFTY2 binding, higher = more signal.
Assay [14] addresses Calmodulin-1 (Homo sapiens) (UniProt P0DP23). In words: CALM1 binders on microarrays, EGTA buffer, profiling panel, biochemical, small-molecule microarray, Cy5-labelled CALM1 (AID 1111).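 Also: labelled calmodulin applied in Tris saline Tween buffer holding calcium plus EGTA and DTT.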 As to conditions: Cy5-CALM1 binding fluorescence, higher = more signal.
Assay [15] has the same target. In words: calcium-bound CALM1 binders on microarrays, profiling panel, artefact control for SMM control-protein annotation, biochemical, small-molecule microarray, Cy5-labelled CALM1, plus calcium (AID 1112).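 Also: score merges spot fluorescence with signal to noise from triplicate slides.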 As to conditions: Cy5-CALM1 binding fluorescence, higher = more signal.
Assay [16] in a line: small-molecule microarray binders of probe aWnt5a, primary screen, biochemical, biotinylated probe, 635/667 nm fluorescence (AID 1113).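 Also: score merges 667 nm fluorescence intensity with signal-to-noise per printed feature.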 As to conditions: higher = more signal.
Assay [17] is described as follows: small-molecule microarray binders of probe aShh, primary screen, biochemical, biotinylated probe, 635/667 nm fluorescence (AID 1114).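 Also: probe is biotin-labelled aShh protein from a stem cell growth factor screen; measures binding of labelled protein to compounds printed on the slide; score merges feature fluorescence at 667 nm with signal-to-noise.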 As to conditions: higher = more signal.
A short description of assay [18]: small-molecule microarray binders of probe aNog, primary screen, biochemical, biotinylated probe, 635/667 nm fluorescence (AID 1115).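 Also: probe is biotinylated aNog protein used at 0.15 µg/mL for 1 h at 4 C; z-score combines 667 nm fluorescence of each spot with its signal to noise.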 As to conditions: higher = more signal.
Assay [19] has as its target Torsin-1A-interacting protein 1 (Homo sapiens) (UniProt Q5JTV8). The experiment in a line: LAP1 binders from COS7 cell lysate, primary screen, small-molecule microarray, 635/667 nm fluorescence (AID 1116). As to conditions: COS7-hLAP1 lysate binding, 635 nm fluorescence, higher = more signal.
Assay [20] deals with Alpha-bungarotoxin (Bungarus multicinctus) (UniProt P60615). In words: alpha-bungarotoxin binders on microarray, profiling panel, artefact control for SMM control protein annotation, biochemical, small-molecule microarray, Alexa647 label, 635/667 nm fluorescence (AID 1117). As to conditions: alpha-BTX-A647 binding fluorescence, higher = more signal.
Alpha-bungarotoxin (Bungarus multicinctus), sequence (P60615 whole entry, looked up): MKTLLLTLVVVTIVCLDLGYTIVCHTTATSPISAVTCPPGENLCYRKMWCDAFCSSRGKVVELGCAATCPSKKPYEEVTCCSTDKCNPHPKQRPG

Torsin-1A-interacting protein 1 (Homo sapiens), sequence (Q5JTV8 whole entry, looked up): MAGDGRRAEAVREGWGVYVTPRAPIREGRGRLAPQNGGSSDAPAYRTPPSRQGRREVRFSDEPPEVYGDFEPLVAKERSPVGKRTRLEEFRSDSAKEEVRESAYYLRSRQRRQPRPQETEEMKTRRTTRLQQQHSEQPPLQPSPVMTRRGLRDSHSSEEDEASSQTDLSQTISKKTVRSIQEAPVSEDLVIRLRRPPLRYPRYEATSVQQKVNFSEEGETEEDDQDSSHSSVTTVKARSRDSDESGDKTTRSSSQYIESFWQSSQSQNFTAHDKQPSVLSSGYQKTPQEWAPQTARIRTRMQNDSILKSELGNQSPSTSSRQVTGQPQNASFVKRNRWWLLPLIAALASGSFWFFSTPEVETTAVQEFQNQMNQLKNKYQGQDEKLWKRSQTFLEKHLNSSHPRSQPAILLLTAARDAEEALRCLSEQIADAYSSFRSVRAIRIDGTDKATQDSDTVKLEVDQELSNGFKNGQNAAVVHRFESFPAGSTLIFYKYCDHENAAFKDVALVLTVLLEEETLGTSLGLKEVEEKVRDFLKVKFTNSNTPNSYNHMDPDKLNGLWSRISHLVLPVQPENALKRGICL
Left-right determination factor 2 (Homo sapiens), sequence (O00292 whole entry, looked up): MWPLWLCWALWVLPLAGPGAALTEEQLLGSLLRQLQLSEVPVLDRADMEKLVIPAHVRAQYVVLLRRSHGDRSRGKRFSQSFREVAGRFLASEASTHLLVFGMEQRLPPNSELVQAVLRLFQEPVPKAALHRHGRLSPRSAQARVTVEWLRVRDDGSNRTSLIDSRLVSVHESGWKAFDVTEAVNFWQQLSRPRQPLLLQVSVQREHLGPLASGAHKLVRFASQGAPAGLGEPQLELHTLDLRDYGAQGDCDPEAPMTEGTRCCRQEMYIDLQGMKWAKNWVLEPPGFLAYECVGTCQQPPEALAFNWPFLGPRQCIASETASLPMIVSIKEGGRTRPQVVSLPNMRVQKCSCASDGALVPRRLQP

`COCCCNC(=O)[C@@H]1c2ccccc2C(=O)N(Cc2ccc(OC(F)(F)F)cc2)[C@H]1c1ccc(CO)cc1`: the composite z-score in assay [1] amounted to 0.499; in assay [2], 0.21; in assay [3], 0.215; in assay [5] it was 0.393; in assay [6], 0.723; in [7], 0.0725. For the same molecule, the composite z-score came to 0.481 in assay [8]; 0.743 in [9]; 0.639 in assay [10]; 1.1 in [11]; 0.0983 in assay [13]; 0.0389 in assay [14]. The composite z-score in [15] is -0.269; in assay [16] it was 0.0215; in assay [17] it was -0.0035; in assay [18], -0.553; in assay [19], 0.378; in [20] it was 0.516. The z-score in [4] was 0.0366 (inactive); in assay [12], -0.223.
With `C[C@@H]1ON(c2ccc(I)cc2)[C@H](c2cccc(NC(=O)OCC3c4ccccc4-c4ccccc43)c2)[C@H]1C(=O)N1C(=O)OC[C@H]1Cc1ccccc1`, the composite z-score in [1] is 0.683; in assay [2], 1.04; in assay [3], -0.387; in assay [5], 0.252; in assay [6], 0.529; in assay [7], 0.325. Also, the composite z-score in assay [8] was determined as 0.951; in [9], 1.05; in assay [10], 0.529; in [11], 0.531; in assay [13], 0.678; in [14] it was 0.224. The composite z-score in [15] is -0.435; in assay [16] it was -0.142; in assay [17], -0.0866; in assay [18], -0.285; in assay [19], 0.246; in assay [20], -0.0652. Further, the figures for the z-score in assay [4] and in [12] were -0.271 (inactive) and -0.31, respectively.
For the molecule `O=C1C2C=CC(C(O)c3cccs3)N(Nc3ccc([N+](=O)[O-])cc3)C2C(=O)N1c1ccccc1` (stereo not given), the composite z-score in assay [1] was found to be 0.672; in assay [2], 0.352; in assay [3], 0.25; in assay [5] it was 0.534; in assay [6], 0.684; in [7], 0.346. Further, the composite z-score in assay [8] stood at 0.393; in assay [9], 0.21; in assay [10], 0.796; in assay [11], 0.759; in [13] it was 0.318; in [14], 0.439. Further, the composite z-score in [15] is 0.123; in [16], -0.0179; in [17], 0.0684; in assay [18] it was 0.668; in [19] it was 1.01; in assay [20], 0.69. For the same molecule, the z-score is 1.15 (inactive) in [4] and -0.6 in assay [12].
For the molecule `CCCCCC1=C2CNC(Cc3ccccc3)(C(=O)OC)C=C2C(C)C1=O` (stereo not given), the composite z-score in assay [1] is 0.0442; in [2] it was 0.926; in assay [3] it was 1.37; in assay [5], -0.0286; in assay [6], -1.16; in assay [7], -0.779. In addition, the composite z-score in assay [8] was -0.733; in assay [9] it was -1.84; in [10] it was 1.47; in [11] it was 0.719; in [13], -1.75; in assay [14], 1.54. The composite z-score in assay [15] was 1.46; in assay [16], -0.0643; in [17], 0.45; in assay [18] it was 1.7; in assay [19], 1.64; in assay [20], 0.175. The z-score was 73.6 (active) in assay [4] and -1.85 in assay [12].
Turning to `COCCn1c(C(=O)N(C)C)cc2c1C[C@H]1CN(C(=O)c3ccccc3)[C@@](Cc3ccc(OC)cc3)(C(=O)OC)[C@@H]21`, the composite z-score in assay [1] is 0.816; in assay [2] it was 0.785; in [3], 1.34; in assay [5], 0.26; in assay [6] it was 0.22; in assay [7] it was 0.0351. Also, the composite z-score in assay [8] is 0.324; in assay [9] it was -0.745; in assay [10], 1.21; in assay [11], 1.38; in assay [13] it was 0.0756; in assay [14] it was 0.572. The composite z-score in assay [15] turned out to be 0.25; in assay [16] it was 0.0431; in assay [17] it was 0.204; in assay [18] it was 0.919; in [19], 0.357; in assay [20] it was 0.0924. The z-score in assay [4] was -0.346 (inactive); in [12], -1.27.
